We go through 37 compounds from PubChem BioAssay (NCATS).

Inconclusive results are not listed. A call without a number means that no potency is given here. Calls of active or inactive are those of the source. The call rests on the fitted dose curve; in most records, active means well fitted activation curve with a large enough effect in the signal ratio; inconclusive means small, poorly fitted or top-dose-only effect, or effect the other way, or a change in a side signal; inactive means flat fitted curve, though single readings scatter; the % refers to the signal ratio.
Potency means the concentration at half of the fitted maximal effect.

The nature of this assay: qHTS assay to identify small molecules that stimulate interleukin-8 (IL-8) secretion (AID 651758). The following applies: HTRF ratio (665/615); series mostly up to 92.2 µM. An excerpt:
National Center for Advancing Translational Sciences [NCATS]
NIH Chemical Genomics Center [NCGC]
National Institutes of Environmental Health Sciences [NIEHS]
National Toxicology Program [NTP]
Interleukin-8 is a 8 kDa chemokine produced by macrophages and other cells like epithelial cells that is often associated with inflammation. Interleukin-8 secretion is a key parameter in localized inflammation. There is a growing concern for some of environmental chemicals which may contribute the increasing the incidence of inflammation. A homogeneous IL-8 assay using Time Resolved fluorescence (HTRF) technology based on Time Resolved Fluorescent Resonance Energy Transfer (TR-FRET) allows to measure IL-8 secreted from the cells in a 1536-well plate format.
THP-1 cells were dispensed at 2000 cells/5ul/well in 1536-well white solid plates. After addition of 23 nl of compound, positive controls and DMSO only, the assay plates were incubated at 37 C for 16 hrs, followed by addition of 5 uL of mixture of cryptate labeled and XL665 labeled anti-IL-8 antibodies. After the assay plates were incubated at room temperature for 1-3 hrs, the plates were measured by an EnVision plate reader.
On the technique in general: In qHTS, concentration-response curves come from the screen itself.
Consider `S=C=Nc1cccc2ccccc12`, for which the Potency entry is “inactive”.

Consider `O=C=NC1CCCCC1`, for which the Potency result was “inactive”.

In the case of `c1ccc(OP(Oc2ccccc2)Oc2ccccc2)cc1`, the Potency entry was “inactive”.

For `C=CCOC(=O)c1ccccc1N`, the Potency entry is “inactive”.

For `CCCCCCCC(=O)Cl`, the Potency result was “inactive”.

Take `ClC1=C(Cl)C2(Cl)C3C4C=CC(C4)C3C1(Cl)C2(Cl)Cl` (configuration not stated): the Potency is 42.2 µM (active).

As to `CC(C)(C)OOC(C)(C)C`, the Potency result is “inactive”.

For `CCOc1ccc(N)cc1`, the Potency entry is “inactive”.

Regarding `O=S1OCC2C(CO1)C1(Cl)C(Cl)=C(Cl)C2(Cl)C1(Cl)Cl` (configuration not stated), the Potency was 66.8 µM (active).

As for `CC(C)(c1ccccc1)c1ccc(O)cc1`, the Potency entry was “inactive”.

Turning to `Cc1ccccc1N`, the Potency result was “inactive”.

`C=CC(N)=O`: the Potency result is “inactive”.

For the compound `C[N+](C)(C)Cc1ccccc1`, the Potency result was “inactive”.

Take `c1ccc(-c2ccccc2)cc1`: the Potency result was “inactive”.

In the case of `CCCC(=O)Cl`, the Potency result is “inactive”.

`ClC(Cl)=C(Cl)C(Cl)=C(Cl)Cl`: the Potency entry was “inactive”.

In the case of `Cc1ccc([N+](=O)[O-])cc1C`, the Potency result was “inactive”.

For the compound `COc1ccc(N)cc1`, the Potency result was “inactive”.

As for `CC(C)(C)OO`, the Potency entry is “inactive”.

For `CCCOC(=O)c1ccccc1C(=O)OCCC`, the Potency entry was “inactive”.

Turning to `ClC1=C(Cl)C2(Cl)C3C(Cl)C=CC3C1(Cl)C2(Cl)Cl` (configuration not stated), the Potency was 26.6 µM (active).

Take `Clc1cccc(C(Cl)(Cl)Cl)n1`: the Potency entry was “inactive”.

On to `[O-][Br+2]([O-])O`, for which the Potency result is “inactive”.

As to `CCCCCCCCCc1ccc(O)cc1`, the Potency entry was “inactive”.

As for `ClCBr`, the Potency result was “inactive”.

In the case of `CCOCN(C(=O)CCl)c1c(C)cccc1CC`, the Potency entry is “inactive”.

Consider `O=NN(c1ccccc1)c1ccccc1`, for which the Potency result is “inactive”.

Regarding `Nc1c(Cl)c(Cl)nc(C(=O)O)c1Cl`, the Potency entry was “inactive”.

Take `CCNc1nc(Cl)nc(NC(C)C)n1`: the Potency entry was “inactive”.

Regarding `CNC(=O)O/N=C/C(C)(C)SC`, the Potency result is “inactive”.

For `N#CCCCl`, the Potency result was “inactive”.

On to `CCCSC(=O)Cl`, for which the Potency result is “inactive”.

Take `C=C(Cl)Cl`: the Potency entry is “inactive”.

Regarding `ClC(Cl)=C(Cl)Cl`, the Potency entry was “inactive”.

For the compound `C=CCc1ccc2c(c1)OCO2`, the Potency result was “inactive”.

As to `CCCCOC(=O)c1ccccc1C(=O)OCCCC`, the Potency result was “inactive”.

Turning to `ClC(Cl)=C(c1ccc(Cl)cc1)c1ccc(Cl)cc1`, the Potency entry was “inactive”.
